Records with an inconclusive call do not appear. Active and inactive are the calls of the source. Rule for the calls, unless noted: active = hit-call score of the fitted dose curve at least 0.9, where 1 is the maximum; inactive = score below 0.9.
Assays:
[1] = molecular target: Glucocorticoid receptor (Homo sapiens) (UniProt P04150); assay: ATG_GR_TRANS: Attagene TRANS-FACTORIAL HepG2 Assay for human Glucocorticoid Receptor (GR) (AID 2282978; active = hit-call score of the fitted dose curve at least 0.9, where 1 is the maximum;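 note: activators score as hits since higher reporter transcript over DMSO is fitted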); conditions: HepG2 Attagene TRANS GR reporter, mRNA transcription
Sequence of Glucocorticoid receptor (Homo sapiens) (P04150 whole entry, looked up, the tested form may be a part): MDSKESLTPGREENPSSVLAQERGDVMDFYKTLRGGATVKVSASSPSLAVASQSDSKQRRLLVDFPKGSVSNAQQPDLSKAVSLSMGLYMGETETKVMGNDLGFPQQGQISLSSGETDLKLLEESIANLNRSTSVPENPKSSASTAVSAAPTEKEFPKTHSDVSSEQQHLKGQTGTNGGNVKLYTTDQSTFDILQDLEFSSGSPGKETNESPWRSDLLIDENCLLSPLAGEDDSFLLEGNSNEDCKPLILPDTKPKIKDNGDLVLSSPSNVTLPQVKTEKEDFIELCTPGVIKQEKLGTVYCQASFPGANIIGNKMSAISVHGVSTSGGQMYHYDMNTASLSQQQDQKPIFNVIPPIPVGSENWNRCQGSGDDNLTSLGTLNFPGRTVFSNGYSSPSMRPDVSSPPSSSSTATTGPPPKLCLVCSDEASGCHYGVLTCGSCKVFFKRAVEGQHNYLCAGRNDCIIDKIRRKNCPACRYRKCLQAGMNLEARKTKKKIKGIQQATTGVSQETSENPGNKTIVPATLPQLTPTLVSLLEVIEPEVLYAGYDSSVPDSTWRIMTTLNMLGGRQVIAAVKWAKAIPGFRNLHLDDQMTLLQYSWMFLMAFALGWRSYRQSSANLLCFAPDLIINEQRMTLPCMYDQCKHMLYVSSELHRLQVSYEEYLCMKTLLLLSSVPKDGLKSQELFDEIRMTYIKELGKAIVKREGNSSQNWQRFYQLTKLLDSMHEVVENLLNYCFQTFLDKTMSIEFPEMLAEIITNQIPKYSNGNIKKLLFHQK
Method in brief: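 Readout is reporter transcript from a chimeric GR-Gal4 acting on GAL4-UAS in transfected human HepG2 liver cells after 24 h exposure, quantified by RT-PCR and capillary electrophoresis. Activation fitted upward against DMSO.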

[2] = molecular target: Oxysterols receptor LXR-alpha (Homo sapiens) (UniProt Q13133); assay: ATG_LXRa_TRANS: Attagene TRANS-FACTORIAL HepG2 Assay for human Liver X Receptor alpha (LXRa) (AID 2282980; active = hit-call score of the fitted dose curve at least 0.9, where 1 is the maximum); conditions: HepG2 Attagene TRANS reporter, LXRa transactivation
Sequence of Oxysterols receptor LXR-alpha (Homo sapiens) (Q13133 whole entry, looked up, the tested form may be a part): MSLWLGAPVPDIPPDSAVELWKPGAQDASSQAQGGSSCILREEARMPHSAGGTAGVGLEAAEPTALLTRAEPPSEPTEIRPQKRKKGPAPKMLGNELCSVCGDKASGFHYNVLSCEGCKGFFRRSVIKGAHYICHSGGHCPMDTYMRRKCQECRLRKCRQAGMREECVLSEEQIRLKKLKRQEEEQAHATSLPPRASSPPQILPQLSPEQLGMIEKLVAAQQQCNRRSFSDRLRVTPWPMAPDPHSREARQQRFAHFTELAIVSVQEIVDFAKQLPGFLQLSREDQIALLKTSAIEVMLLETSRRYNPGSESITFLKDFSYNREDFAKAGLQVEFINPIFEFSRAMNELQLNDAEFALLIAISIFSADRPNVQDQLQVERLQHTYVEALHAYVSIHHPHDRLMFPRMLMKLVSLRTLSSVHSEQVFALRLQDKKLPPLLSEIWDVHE
Method in brief: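 In this multiplexed TRANS system, compounds act on HepG2 cells carrying GAL4-UAS reporter units and a receptor-GAL4 fusion for 24 h. Induced reporter RNA is amplified, fluorescently labelled and sized by capillary electrophoresis, with DMSO as baseline.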

[3] = ATG_M_06_TRANS: Attagene TRANS-FACTORIAL HepG2 Assay for M06 Transcription Factor (Internal Marker) (AID 2282983; active = hit-call score of the fitted dose curve at least 0.9, where 1 is the maximum); conditions: HepG2 Attagene TRANS M06 internal marker reporter
Method in brief: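 Multi-reporter-transfected HepG2, 24 h treatment; reporter transcripts quantified via RT-PCR, primer-extension labelling and CE. DMSO-normalized gain-of-signal fit.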

[4] = ATG_M_32_TRANS: Attagene TRANS-FACTORIAL HepG2 Assay for M32 Transcription Factor (Internal Marker) (AID 2282984; active = hit-call score of the fitted dose curve at least 0.9, where 1 is the maximum;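 note: transcript level of a background control reporter unit measured by RT-PCR and capillary electrophoresis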); conditions: HepG2 Attagene TRANS M32 internal marker reporter
Method in brief: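 Internal background reporter in transfected HepG2: after 24 h chemical exposure, RNA reverse-transcribed, reporter cDNA amplified, fluorescently labelled and HpaI-cut, then sized by capillary electrophoresis. Gain of signal fitted against DMSO control.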

[5] = molecular target: Nuclear receptor subfamily 4 group A member 2 (Homo sapiens) (UniProt P43354); assay: ATG_NURR1_TRANS: Attagene TRANS-FACTORIAL HepG2 Assay for human Nuclear Receptor Related Protein 1 (NURR1) (AID 2282985; active = hit-call score of the fitted dose curve at least 0.9, where 1 is the maximum); conditions: HepG2 Attagene TRANS reporter, mRNA readout
Sequence of Nuclear receptor subfamily 4 group A member 2 (Homo sapiens) (P43354 whole entry, looked up, the tested form may be a part): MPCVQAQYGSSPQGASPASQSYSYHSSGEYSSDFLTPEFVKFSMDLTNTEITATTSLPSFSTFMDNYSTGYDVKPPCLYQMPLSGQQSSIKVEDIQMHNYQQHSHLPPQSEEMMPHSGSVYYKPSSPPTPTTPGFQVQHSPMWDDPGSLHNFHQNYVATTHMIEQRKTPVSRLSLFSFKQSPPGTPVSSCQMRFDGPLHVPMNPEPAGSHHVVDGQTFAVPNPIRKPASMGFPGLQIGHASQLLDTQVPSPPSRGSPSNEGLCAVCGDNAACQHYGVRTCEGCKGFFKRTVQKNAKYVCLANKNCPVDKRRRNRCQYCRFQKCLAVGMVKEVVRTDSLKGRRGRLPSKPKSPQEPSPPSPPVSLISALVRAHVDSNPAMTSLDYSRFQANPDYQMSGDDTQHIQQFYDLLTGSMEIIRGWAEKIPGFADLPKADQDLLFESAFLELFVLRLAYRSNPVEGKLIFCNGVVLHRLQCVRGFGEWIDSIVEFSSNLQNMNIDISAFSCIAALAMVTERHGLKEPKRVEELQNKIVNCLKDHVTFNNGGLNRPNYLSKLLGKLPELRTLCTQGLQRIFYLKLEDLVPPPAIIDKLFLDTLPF
Method in brief: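 Reporter transcript induction, measured by RT-PCR with fluorescent labelling, HpaI digestion and capillary electrophoresis, after 24 hr dosing of human HepG2 cells transiently expressing an exogenous NR-Gal4 fusion with GAL4-UAS-driven reporters; DMSO as baseline.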

[6] = molecular target: Transcriptional activator Myb (Homo sapiens) (UniProt P10242); assay: ATG_Myb_CIS: Attagene CIS-FACTORIAL HepG2 Assay for human Myeloblastosis (Myb) Proto-Oncogene Transcription Factor (AID 2282986); conditions: HepG2 Attagene CIS-FACTORIAL Myb reporter transcription; actives raise or lower the signal
Sequence of Transcriptional activator Myb (Homo sapiens) (P10242 whole entry, looked up): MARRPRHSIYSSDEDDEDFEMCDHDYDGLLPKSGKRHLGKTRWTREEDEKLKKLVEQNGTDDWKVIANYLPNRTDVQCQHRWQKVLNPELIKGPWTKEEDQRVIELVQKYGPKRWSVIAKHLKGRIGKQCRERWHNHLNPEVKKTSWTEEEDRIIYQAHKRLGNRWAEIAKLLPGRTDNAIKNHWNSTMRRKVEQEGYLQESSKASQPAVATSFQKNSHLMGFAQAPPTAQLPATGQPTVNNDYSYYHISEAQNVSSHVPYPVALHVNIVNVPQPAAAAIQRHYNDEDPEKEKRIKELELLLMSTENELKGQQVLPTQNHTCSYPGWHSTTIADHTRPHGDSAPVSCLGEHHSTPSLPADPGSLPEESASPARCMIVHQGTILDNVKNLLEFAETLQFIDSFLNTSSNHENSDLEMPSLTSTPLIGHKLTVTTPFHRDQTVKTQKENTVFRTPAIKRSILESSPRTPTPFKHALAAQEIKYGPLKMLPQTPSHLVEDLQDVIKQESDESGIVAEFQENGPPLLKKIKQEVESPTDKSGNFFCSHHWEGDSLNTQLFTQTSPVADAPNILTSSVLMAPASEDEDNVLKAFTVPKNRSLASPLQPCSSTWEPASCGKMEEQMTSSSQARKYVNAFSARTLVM
Method in brief: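 Reporter mRNA is quantified by RT-PCR and capillary electrophoresis 24 h after dosing HepG2 cells transfected with cis-regulated reporter units, which track endogenous transcription factor activity. Gain and loss of signal are fitted versus DMSO baseline.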

[7] = molecular target: Nuclear respiratory factor 1 (Homo sapiens) (UniProt Q16656); assay: ATG_NRF1_CIS: Attagene CIS-FACTORIAL HepG2 Assay for human Nuclear Respiratory Factor 1 (NRF1) Orphan Gene (AID 2282987); conditions: HepG2 NRF1 cis-element reporter, Attagene multiplex; actives raise or lower the signal
Sequence of Nuclear respiratory factor 1 (Homo sapiens) (Q16656 whole entry, looked up): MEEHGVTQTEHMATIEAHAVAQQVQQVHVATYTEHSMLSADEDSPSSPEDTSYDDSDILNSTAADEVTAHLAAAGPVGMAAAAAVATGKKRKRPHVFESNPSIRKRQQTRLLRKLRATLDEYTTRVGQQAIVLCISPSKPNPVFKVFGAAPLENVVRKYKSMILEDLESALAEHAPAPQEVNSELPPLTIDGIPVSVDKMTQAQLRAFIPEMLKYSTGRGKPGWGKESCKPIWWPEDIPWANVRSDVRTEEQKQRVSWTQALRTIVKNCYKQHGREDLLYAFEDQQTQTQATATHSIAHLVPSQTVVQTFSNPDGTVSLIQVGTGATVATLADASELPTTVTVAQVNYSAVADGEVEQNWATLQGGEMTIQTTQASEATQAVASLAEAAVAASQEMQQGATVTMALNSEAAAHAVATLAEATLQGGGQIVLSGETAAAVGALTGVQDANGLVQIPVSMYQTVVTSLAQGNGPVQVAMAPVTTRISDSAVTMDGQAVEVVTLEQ
Method in brief: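 Endogenous NRF1-driven reporter transcription in transfected HepG2 cells after 24 h treatment. Readout: RT-PCR products, 6-FAM labelled and resolved by capillary electrophoresis; changes fitted both directions relative to DMSO.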

[8] = ATG_NFI_CIS: Attagene CIS-FACTORIAL HepG2 Assay for human Nuclear Factor I (NFI) (AID 2282989); conditions: HepG2 cis-regulatory reporter, NFI response element transcription; actives raise or lower the signal
Method in brief: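 HepG2, transient MRTU, 24 h exposure; RNA→cDNA→PCR→FAM label→HpaI→CE fluorescence. Bidirectional fit, DMSO = baseline.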

[9] = ATG_NF_kB_CIS: Attagene CIS-FACTORIAL HepG2 Assay for human Nuclear Factor Kappa B (NF-kB) (AID 2282991); conditions: HepG2 Attagene cis-factorial NF-kB reporter mRNA; actives raise or lower the signal
Method in brief: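 Readout is reporter transcript level, gain or loss versus DMSO, measured 24 h post-dose via RT-PCR, fluorescent labelling and capillary electrophoresis. Human HepG2 liver cells carried transiently transfected CIS reporter constructs reflecting endogenous factors.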

[10] = ATG_Oct_MLP_CIS: Attagene CIS-FACTORIAL HepG2 Assay for human Octamer-Binding Transcription Factor (Oct) (AID 2282993); conditions: HepG2 Attagene cis-factorial Oct reporter, mRNA; actives raise or lower the signal
Method in brief: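 Multiplexed cis-reporter assay in human liver HepG2 cells, 24 h incubation. Reporter RNA amplified and labelled, then resolved by capillary electrophoresis; DMSO serves as negative control and baseline.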

[11] = molecular target: Cellular tumor antigen p53 (Homo sapiens) (UniProt P04637); assay: ATG_p53_CIS: Attagene CIS-FACTORIAL HepG2 Assay for human p53 Transcription Factor (AID 2282994); conditions: HepG2 p53 cis-element reporter, Attagene mRNA; actives raise or lower the signal
Sequence of Cellular tumor antigen p53 (Homo sapiens) (P04637 whole entry, looked up): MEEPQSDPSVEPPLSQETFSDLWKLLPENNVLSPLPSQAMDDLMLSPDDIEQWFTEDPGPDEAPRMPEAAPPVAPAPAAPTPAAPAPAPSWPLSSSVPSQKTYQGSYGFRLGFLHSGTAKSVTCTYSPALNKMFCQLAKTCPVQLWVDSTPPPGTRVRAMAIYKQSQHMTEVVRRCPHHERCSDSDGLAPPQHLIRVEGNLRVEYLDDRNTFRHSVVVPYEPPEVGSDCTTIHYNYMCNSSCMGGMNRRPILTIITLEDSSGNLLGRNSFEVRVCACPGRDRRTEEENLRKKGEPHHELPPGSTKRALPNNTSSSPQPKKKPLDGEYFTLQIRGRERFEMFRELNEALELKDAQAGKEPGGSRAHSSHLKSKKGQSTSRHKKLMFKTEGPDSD
Method in brief: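 Read-out: reporter mRNA by RT-PCR plus capillary electrophoresis with fluorescence detection. Human HepG2 liver cells carried transfected multi-reporter cis-element constructs, dosed 24 h. Gain or loss of signal fitted bidirectionally against DMSO control.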

[12] = molecular target: Hepatocyte nuclear factor 4-alpha (Homo sapiens) (UniProt P41235); assay: ATG_HNF4a_TRANS: Attagene TRANS-FACTORIAL HepG2 Assay for human Hepatocyte Nuclear Factor 4 alpha (HNF4a) (AID 2282982; active = hit-call score of the fitted dose curve at least 0.9, where 1 is the maximum); conditions: HepG2 HNF4a transactivation reporter, mRNA readout
Sequence of Hepatocyte nuclear factor 4-alpha (Homo sapiens) (P41235 whole entry, looked up, the tested form may be a part): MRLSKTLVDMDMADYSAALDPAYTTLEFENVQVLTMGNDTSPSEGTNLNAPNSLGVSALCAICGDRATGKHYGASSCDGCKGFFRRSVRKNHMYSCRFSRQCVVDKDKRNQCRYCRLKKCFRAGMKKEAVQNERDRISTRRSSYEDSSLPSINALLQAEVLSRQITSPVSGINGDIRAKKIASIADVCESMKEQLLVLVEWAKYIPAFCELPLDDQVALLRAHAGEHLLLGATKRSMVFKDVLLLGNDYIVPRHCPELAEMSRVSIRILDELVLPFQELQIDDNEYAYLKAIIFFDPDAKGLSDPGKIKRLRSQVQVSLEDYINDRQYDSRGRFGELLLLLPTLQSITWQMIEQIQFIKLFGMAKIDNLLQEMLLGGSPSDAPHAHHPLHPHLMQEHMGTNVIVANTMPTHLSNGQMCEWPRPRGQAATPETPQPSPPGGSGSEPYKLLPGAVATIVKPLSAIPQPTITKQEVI
Method in brief: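 Activity of an exogenous HNF4a–Gal4 fusion scored as induced GAL4-UAS reporter transcripts after 24 h chemical exposure of transfected human HepG2 cells. Read-out via RT-PCR with 6-FAM labelling and capillary electrophoresis; rise over DMSO baseline.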

[13] = molecular target: Myc proto-oncogene protein (Homo sapiens) (UniProt P01106); assay: ATG_Myc_CIS: Attagene CIS-FACTORIAL HepG2 Assay for human Myelocytomatosis (Myc) Proto-Oncogene Transcription Factor (AID 2282990); conditions: HepG2, Attagene cis-reporter transcription factor activity; actives raise or lower the signal
Sequence of Myc proto-oncogene protein (Homo sapiens) (P01106 whole entry, looked up): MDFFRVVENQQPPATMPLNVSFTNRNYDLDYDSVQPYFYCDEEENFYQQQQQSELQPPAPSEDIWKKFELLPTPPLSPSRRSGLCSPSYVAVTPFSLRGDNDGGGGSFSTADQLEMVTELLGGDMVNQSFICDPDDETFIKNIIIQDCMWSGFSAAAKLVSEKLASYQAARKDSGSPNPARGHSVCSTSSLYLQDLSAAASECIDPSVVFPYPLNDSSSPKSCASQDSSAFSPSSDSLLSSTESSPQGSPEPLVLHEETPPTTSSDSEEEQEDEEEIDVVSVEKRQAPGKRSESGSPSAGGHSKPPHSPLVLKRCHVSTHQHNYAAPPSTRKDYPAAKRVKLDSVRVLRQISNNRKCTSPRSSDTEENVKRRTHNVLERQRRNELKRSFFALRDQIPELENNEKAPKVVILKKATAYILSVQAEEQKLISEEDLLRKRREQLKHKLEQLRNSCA
Method in brief: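 HepG2, transient MRTU transfection (cis promoters, endogenous TFs); 24 h dosing; TriZol RNA → oligo(dT) RT → PCR → 6-FAM primer extension → HpaI cut → CE. Bidirectional fit vs DMSO.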

[14] = ATG_NRF2_ARE_CIS: Attagene CIS-FACTORIAL HepG2 Assay for human Nuclear Factor Erythroid 2 Related Factor 2 (NFR2) response to Antioxidant Response Elements (ARE) (AID 2282992); conditions: HepG2 Attagene ARE/NRF2 reporter, transcription factor activity; actives raise or lower the signal;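 for AC50: reporter mRNA level measured by RT-PCR and capillary electrophoresis fluorescence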
Method in brief: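 Readout: reporter mRNA quantified by RT-PCR plus FAM-labelled primer extension, HpaI digestion and capillary electrophoresis, 24 h after dosing transfected HepG2 cells. Gain or loss of signal is fitted bidirectionally against DMSO baseline.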

[15] = molecular target: Oxysterols receptor LXR-beta (Homo sapiens) (UniProt P55055); assay: ATG_LXRb_TRANS: Attagene TRANS-FACTORIAL HepG2 Assay for human Liver X Receptor beta (LXRb) (AID 2282981; active = hit-call score of the fitted dose curve at least 0.9, where 1 is the maximum); conditions: HepG2 Attagene TRANS GAL4-LXRb reporter, mRNA
Sequence of Oxysterols receptor LXR-beta (Homo sapiens) (P55055 whole entry, looked up, the tested form may be a part): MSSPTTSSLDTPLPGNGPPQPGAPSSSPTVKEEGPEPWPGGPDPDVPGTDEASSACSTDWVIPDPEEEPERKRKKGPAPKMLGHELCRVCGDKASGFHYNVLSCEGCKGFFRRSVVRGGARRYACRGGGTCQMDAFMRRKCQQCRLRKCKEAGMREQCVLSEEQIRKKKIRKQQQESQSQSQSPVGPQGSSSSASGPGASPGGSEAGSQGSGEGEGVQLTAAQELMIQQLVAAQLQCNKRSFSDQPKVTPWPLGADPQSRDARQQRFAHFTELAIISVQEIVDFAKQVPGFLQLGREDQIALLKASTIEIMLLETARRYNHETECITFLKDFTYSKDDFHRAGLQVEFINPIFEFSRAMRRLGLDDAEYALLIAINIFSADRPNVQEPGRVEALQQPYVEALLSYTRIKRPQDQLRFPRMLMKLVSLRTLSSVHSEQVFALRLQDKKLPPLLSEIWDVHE
Method in brief: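 After 24 h chemical treatment of transfected HepG2 cells carrying exogenous NR-Gal4 chimeras, reporter mRNA was quantified by fluorescent RT-PCR and capillary electrophoresis; activity taken as increase over DMSO controls.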

[16] = BSK_3C_uPAR: BioMAP Diversity Plus: 3C Assay for Urokinase-type plasminogen activator receptor (uPAR) Biomarker Activity (AID 2282998); conditions: BioMAP 3C HUVEC, uPAR biomarker ELISA; actives raise or lower the signal
Method in brief: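 Dose primary human umbilical vein endothelial cells, incubate 24 h, measure cell-surface uPAR by ELISA, then fit the signal in both directions against the DMSO negative control.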

[17] = BSK_4H_Eotaxin3: BioMAP Diversity Plus: 4H Assay for Eotaxin 3 Biomarker Activity (AID 2283000); conditions: primary human endothelial cells (HUVEC); actives raise or lower the signal
Method in brief: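 ELISA quantitation of CCL26 (Eotaxin-3) protein from chemically dosed human vascular endothelial cells at 24 h; increases and decreases both scored relative to DMSO-treated baseline.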

[18] = BSK_3C_TissueFactor: BioMAP Diversity Plus: 3C Assay for Tissue Factor Biomarker Activity (AID 2282997); conditions: BioMAP 3C HUVEC, tissue factor biomarker readout; actives raise or lower the signal
Method in brief: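 In this endothelial system, HUVEC are treated for 24 h and Tissue Factor is assessed by ELISA, normalised to DMSO.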

[19] = BSK_3C_VCAM1: BioMAP Diversity Plus: 3C Assay for Vascular cell adhesion molecule 1 (VCAM1) Biomarker Activity (AID 2282999); conditions: BioMAP 3C HUVEC, VCAM1 ELISA, cytokine-stimulated; actives raise or lower the signal
Method in brief: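 Activity fitted in both directions relative to DMSO, with ELISA measurement of the surface marker on primary HUVEC (3C) at 24 h post-treatment; parallel SRB staining (0.1% SRB, TCA-fixed, 560 nm) flagged overt cytotoxicity.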

Measured: AC50

C[C@]12CC[C@H]3[C@@H](CCC4=CC(=O)CC[C@@]43C)[C@@H]1CC[C@@H]2C(=O)CO
active: [1] 6.33 µM | [11] 42.5 µM
inactive: [2] | [3] | [4] | [5] | [6] | [7] | [8] | [9] | [10]

CN1Cc2c(N)cccc2C(c2ccccc2)C1 (stereo unspecified)
inactive: [1] | [2] | [12] | [5] | [6] | [7] | [8] | [13] | [14] | [10]

CCC(C)CCCC(C)(C)O (stereo unspecified)
inactive: [1] | [2] | [4] | [7] | [8] | [13] | [9] | [10] | [11]

CC(=O)Nc1ccc(CC(=O)O)cc1
inactive: [1] | [2] | [15] | [7] | [8] | [13] | [14] | [10] | [11]

C=CCOc1nc(OCC=C)nc(OCC=C)n1
not listed: [5] | [12] | [15] | [16] | [17] | [18] | [19]
inactive: all other assays above

COCCCOc1ccnc(CS(=O)c2nc3ccccc3[nH]2)c1C (stereo unspecified)
active: [2] 23.2 µM | [14] 36.4 µM
not listed: [8] | [12] | [15] | [16] | [17] | [18] | [19]
inactive: all other assays above

NCCOCCO
inactive: [1] | [2] | [12] | [6] | [7] | [8] | [13] | [14] | [10] | [11]

OC[C@H]1O[C@H](O[C@]2(CCl)O[C@H](CCl)[C@@H](O)[C@@H]2O)[C@H](O)[C@@H](O)[C@H]1Cl
not listed: [5] | [9] | [12] | [15] | [18] | [19]
inactive: all other assays above

O=c1cc(-c2ccccc2)oc2cc(O)cc(O)c12
active: [9] 12.4 µM | [14] 2.2 µM | [11] 3.66 µM
not listed: [12] | [15] | [16] | [17] | [18] | [19]
inactive: all other assays above

O=C(O)c1ccc(C(=O)O)cc1
not listed: [15] | [16] | [17] | [18] | [19]
inactive: all other assays above

Clc1ccc(Cl)c(Cl)c1Cl
not listed: [3] | [12] | [15] | [16] | [17] | [18] | [19]
inactive: all other assays above

C=C(C)C(=O)OCCOC(=O)CC(C)=O
not listed: [3] | [5] | [12] | [16] | [17] | [18] | [19]
inactive: all other assays above

CCN(CC)c1ccc(C(=C2C=CC(=[N+](CC)CC)C=C2)c2ccc(S(=O)(=O)O)cc2S(=O)(=O)[O-])cc1
not listed: [15] | [16] | [17] | [18] | [19]
inactive: all other assays above

O=C(O)CCCCCCCCCCC(=O)O
not listed: [4] | [8] | [11] | [14] | [16] | [17] | [18] | [19]
inactive: all other assays above

C=CC(C)(O)CCC=C(C)CCC=C(C)C (stereo unspecified)
inactive: [1] | [2] | [3] | [11]
active: [7] 164 µM | [8] 143 µM | [9] 180 µM | [10] 82.7 µM

C=CC[N+](C)(C)CC=C
not listed: [15] | [16] | [17] | [18] | [19]
inactive: all other assays above

CC(O)C(C)O (stereo unspecified)
not listed: [4] | [6] | [14] | [15] | [16] | [17] | [18] | [19]
inactive: all other assays above

CC1COc2ccccc2N1C(=O)C(Cl)Cl (stereo unspecified)
active: [14] 6.61 µM | [10] 30.6 µM | [16] 5.99 µM | [17] 7.09 µM
not listed: [3] | [5] | [11] | [12] | [15] | [19]
inactive: all other assays above

O=CCCc1ccccc1
inactive: [1] | [2] | [3] | [4] | [6] | [7] | [8] | [13] | [9] | [10]
active: [14] 38 µM

CC(C)c1cccc(O)c1
not listed: [12] | [15] | [16] | [17] | [18] | [19]
inactive: all other assays above

O=C=NC1CCC(CC2CCC(N=C=O)CC2)CC1 (stereo unspecified)
active: [13] 100 µM | [10] 61.8 µM
not listed: [4] | [5] | [9] | [12] | [15] | [18]
inactive: all other assays above

CCCCCCCCCCCCOCCO
active: [7] 52.5 µM | [8] 56.6 µM | [13] 50.2 µM | [14] 54 µM | [10] 56.5 µM
inactive: [1] | [2] | [3] | [4] | [5] | [9]

Reference: PubChem BioAssay (EPA / NIEHS)
